Test results taken from PubChem BioAssay (NCI).
About 79,000 compounds went through this panel and 15% of them were active in at least one assay; those are over-represented in the sample as a whole. Unmarked numbers belong to inactive results. Active and inactive are the calls of the source. Rule as the data show it: active = growth inhibition above about 70%; inactive = the rest.

Tests used:
[1] = NCI Yeast Anticancer Drug Screen. Data for the rad50 strain (AID 155);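 also: 0% = growth of vehicle-only cultures of the same strain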; conditions: S. cerevisiae rad50 strain growth inhibition, stronger effect = higher value
In short: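 DNA repair mutant yeast, compound exposure, growth read-out; inhibition is taken relative to vehicle.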

[2] = NCI Yeast Anticancer Drug Screen. Data for the mec2-1 strain (AID 157); conditions: S. cerevisiae mec2-1 strain, stronger effect = higher value
In short: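 Growth inhibition is read against vehicle-treated controls after compound exposure of the mec2-1 yeast strain, which is defective in DNA damage repair or cell cycle control.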

[3] = NCI Yeast Anticancer Drug Screen. Data for the sgs1 mgt1 strain (AID 161);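 also: 0% = growth of cultures given vehicle only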; conditions: S. cerevisiae sgs1 mgt1 strain, stronger effect = higher value
In short: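 Compounds are added to genetically altered yeast, and growth is compared with cultures given vehicle alone to give percent inhibition.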

[4] = NCI Yeast Anticancer Drug Screen. Data for the cln2 rad14 strain (AID 165);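 also: 0% = growth equal to vehicle treated cultures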; conditions: S. cerevisiae cln2 rad14 strain, stronger effect = higher value
In short: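 Growth inhibition, relative to vehicle-treated controls, is the read-out. The test organism is a yeast strain with defined genetic alterations, cln2 rad14.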

[5] = NCI Yeast Anticancer Drug Screen. Data for the bub3 strain (AID 167); conditions: S. cerevisiae bub3 mutant strain, stronger effect = higher value
In short: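 In this screen, a yeast mutant lacking normal mitotic checkpoint function is challenged with compound. Relative growth versus vehicle gives the inhibition value.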

[6] = NCI Yeast Anticancer Drug Screen. Data for the mlh1 rad18 strain (AID 175); conditions: S. cerevisiae mlh1 rad18 strain growth inhibition, stronger effect = higher value
In short: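 Cells of a genetically altered yeast strain, deficient in DNA damage repair, were treated with compound. Their growth was then compared with that of vehicle-treated cultures to give inhibition.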

[7] = at 5.0 µM (retest, dose inferred, filed as 0.5)
[8] = at 50.0 µM (retest, dose inferred, filed as 5.0)

SMILES | growth inhibition [1, 7] | growth inhibition [1, 8] | growth inhibition ([1]; at 50.0 µM) | growth inhibition [2, 7] | growth inhibition [2, 8] | growth inhibition ([2]; at 50.0 µM) | growth inhibition [3, 7] | growth inhibition [3, 8] | growth inhibition ([3]; at 50.0 µM) | growth inhibition [4, 7] | growth inhibition [4, 8] | growth inhibition ([4]; at 50.0 µM) | growth inhibition [5, 7] | growth inhibition [5, 8] | growth inhibition ([5]; at 50.0 µM) | growth inhibition [6, 7] | growth inhibition [6, 8] | growth inhibition ([6]; at 50.0 µM)
Nc1ccccc1CC(c1c[nH]c2ccccc12)c1c[nH]c2ccccc12 | 4% | 7% | 94% (active) | 1% | 17% | 95% (active) | 1% | 10% | 94.4% (active) | 93% (active) | -7% | 90.5% (active) | 2% | 26% | 93% (active) | 4% | 27% | 93.8% (active)
Cc1ccc(S(=O)(=O)CC(=O)CC(=O)C(=O)Nc2cc(C)ccc2C)cc1 | -1% | 4% | 34.2% | -2% | -8% | 9.95% | -2% | 0% | 17.9% | -3% | -1% | 1.85% | -2% | -2% | -0.55% | -2% | -2% | 12.6%
CSc1ncc2c(n1)-c1ccccc1OC2NC1CC1 (stereo not given) | 24% | 22% | 71.5% (active) | 18% | 16% | 62.5% | 17% | 20% | 11.3% | 26% | 27% | -2.85% | 24% | 28% | 14.6% | 18% | 12% | -7.35%
CCCCNCCC1(c2ccccc2)C(=O)Oc2ccccc21 (stereo not given) | -5% | 14% | 63.2% | -4% | 18% | 57.5% | -5% | 35% | 59.9% | 0% | -17% | 46.2% | -5% | -12% | -9.45% | -7% | 10% | 53%
CC1=C(C(=O)Nc2ccccc2Cl)C(c2cccc([N+](=O)[O-])c2)C(C(=O)Nc2ccccc2Cl)=C(C)N1 | -12% | 53% | 11.8% | 27% | 67% | 30.2% | -10% | 51% | 20.4% | 11% | 61% | 1.9% | 21% | 80% (active) | 27.9% | 13% | 63% | 13.3%
O=C1OC(c2ccccc2)(c2ccc(-c3ccccc3O)cc2)c2ccccc21 (stereo not given) | 87% (active) | 90% (active) | 94.2% (active) | 71% (active) | 92% (active) | 95.1% (active) | 89% (active) | 93% (active) | 93% (active) | 60% | 90% (active) | 92.9% (active) | 61% | 90% (active) | 95.1% (active) | 92% (active) | 91% (active) | 93.5% (active)
CC(C)C(=O)c1ccc([N+](=O)[O-])o1 | 2% | 97% (active) | 98.8% (active) | 11% | 97% (active) | 99% (active) | 8% | 96% (active) | 97.7% (active) | -3% | 99% (active) | 97.3% (active) | 1% | 97% (active) | 99.1% (active) | 6% | 98% (active) | 98.5% (active)
O=C(O)c1cc2ccc3cccc4ccc(c1)c2c34 | 4% | 93% (active) | 80.3% (active) | 1% | 89% (active) | 70.7% (active) | 3% | 94% (active) | 87.3% (active) | -4% | 92% (active) | 77.8% (active) | -3% | 90% (active) | 88.4% (active) | 9% | 94% (active) | 86% (active)
O=C(O)CCCCCCCCCC[S+](CCO)CCO | -2% | 31% | 43.2% | 3% | 29% | 26.4% | 2% | 50% | 62.1% | 20% | 12% | 67.5% | 3% | 12% | 37.4% | 1% | 44% | 34.5%
CCOC(=O)/C=C(\NC1CC(OC2C[C@](O)(C(C)=O)Cc3c(O)c4c(c(O)c32)C(=O)c2c(OC)cccc2C4=O)OC(C)C1O)C(=O)OCC (stereo not given in full) | 44% | 95% (active) | 68.8% | 28% | 97% (active) | 74.3% (active) | 40% | 95% (active) | 90.5% (active) | 44% | 92% (active) | 88.7% (active) | 43% | 97% (active) | 87.5% (active) | 34% | 96% (active) | 87.5% (active)
C=C1CC2(CCCC3(CC(=C)C(=O)O3)C2(C)C)OC1=O (stereo not given) | 20% | 96% (active) | 33% | 14% | 98% (active) | 38.4% | 57% | 97% (active) | 38.8% | 15% | 96% (active) | 23.1% | 7% | 96% (active) | 44.6% | 12% | 97% (active) | 66.6%
CNC(=O)N(C)/N=C/c1ccc([N+](=O)[O-])o1 | 15% | 67% | 84.5% (active) | 4% | 40% | 50.5% | 14% | 78% (active) | 93.5% (active) | 0% | 36% | 54.6% | 17% | 55% | 45.5% | 24% | 76% (active) | 91.8% (active)
COC(=O)CCC(C)C1CCC2C3CCC4CC(SC(=N)N)CCC4(C)C3CC(O)C12C (stereo not given) | 95% (active) | 99% (active) | 99.1% (active) | 23% | 99% (active) | 99.7% (active) | 98% (active) | 99% (active) | 99.7% (active) | 63% | 99% (active) | 99.2% (active) | 99% (active) | 99% (active) | 99.3% (active) | 84% (active) | 99% (active) | 99.4% (active)
O=C1CC2(CCN(CC3COc4ccccc4O3)CC2)C(=O)N1N1CCCCCC1 (stereo not given) | 51% | 66% | 77% (active) | 33% | 41% | 70.4% (active) | 62% | 66% | 82.8% (active) | 78% (active) | 83% (active) | 84% (active) | 48% | 68% | 85.5% (active) | 37% | 75% (active) | 83.8% (active)
Nc1ccc(Cl)c2cccnc12 | 11% | 92% (active) | 97.5% (active) | 4% | 94% (active) | 35.5% | 5% | 89% (active) | 86.7% (active) | 0% | 46% | 87.2% (active) | 0% | 90% (active) | 15.2% | 7% | 94% (active) | 91.9% (active)
CCC[CH2][Ge]([CH2]CCC)([CH2]CCC)[O]C(=O)C(OC(C)=O)c1ccccc1 (stereo not given) | 95% (active) | 95% (active) | 78% (active) | 85% (active) | 85% (active) | 75.2% (active) | 98% (active) | 98% (active) | 86% (active) | 55% | 55% | 71% (active) | 62% | 62% | 85% (active) | 87% (active) | 87% (active) | 79.5% (active)
COC(=O)N1C2C=CC(=O)C(C=C2)N1C(=O)OC (stereo not given) | -3% | 30% | 33.9% | 2% | 38% | 53.2% | 0% | 58% | 47% | 1% | 23% | 36.4% | -1% | 34% | 60.6% | 18% | 79% (active) | 85% (active)
CCOSc1ccccc1 | 3% | 50% | 34.3% | 5% | 63% | 32.7% | 3% | 74% (active) | 16.2% | 2% | 22% | 16.1% | 0% | 74% (active) | 20.6% | 21% | 93% (active) | 56.7%
C/C=C(/CCC1NCCC2c3ccccc3NC12)[Si](C)(C)C (stereo not given) | 1% | 8% | 10.2% | -5% | 8% | 7.15% | -2% | 37% | 59.6% | -5% | 0% | 0.15% | -3% | 15% | 5.6% | -4% | 37% | 44.5%
O=C1CCC(Cc2ccccc2Br)C(=O)N1 (stereo not given) | -5% | 10% | -10.8% | -1% | 6% | 36% | 11% | 92% (active) | 97.2% (active) | -4% | 8% | -39.2% | -4% | 6% | -45.5% | -7% | 6% | 6.35%
